A selection: hits, their analogues and other compounds. The true share with any hit is near 2.2%.
MITF TRPM1 inh: reduces MITF-dependent TRPM1 promoter luciferase signal. SK-MEL-5 TRPM1 promoter luciferase, 24 h. 330,000 compounds, 0.83% hits. AID 488899. inhibition, % at 12.5 µM;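 active = mean inhibition across replicates of 60% or more, whatever share of single replicates reaches that level; inconclusive = some that reach 60%, reason not given; inactive = mean inhibition across replicates below 60%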
LGR2 inh: blocks bursicon-induced cAMP signaling via Drosophila LGR2 | HEK293 LGR2, CRE-luciferase, bursicon-stimulated, 4 h | inhibition, % at 9.99 µM | 380,000 compounds, 0.35% hits;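 active = drop in luminescence signal, shown as inhibition above about 50% in the replicate tests, limit read from the data, passing the limit was not always enough; inconclusive = probably only some replicates passing the limit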;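 note: agonist challenge used bursicon conditioned medium at about half maximal strength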
EWS-Fli block: blocks EWS/Fli oncoprotein-driven transcription; 350,000 compounds, 0.67% hits; A673 NR0B1-luciferase reporter, viability-normalised; inhibition, % at 12.6 µM;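 active = mean inhibition of at least 50% after viability correction, with every replicate also passing that limit; inconclusive = mean reaches 50% but only one of two replicates passes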;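 note: firefly luciferase signal divided by Alamar Blue viability fluorescence both relative to DMSO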
EBV LMP1 NFkB: Epstein-Barr LMP1 NF-kappaB reporter inhibition; LMP1-induced NF-kappaB luciferase reporter cells, luminescence; inhibition, % at 12.5 µM; 350,000 compounds, 0.69% hits; AID 504558; in the data active = inhibition above about 41%; inconclusive = no clear call, values can overlap the other calls;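 note: 0% = neutral control wells and 100% = reference inhibitor control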
Shn3 inh set2: Schnurri-3 reporter inhibition in Clone20 osteoblasts. Clone20 osteoblast Shn3 3'UTR firefly luciferase, 24 h. inhibition, % at 12.5 µM. 360,000 compounds, 0.52% hits;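 active = mean inhibition of at least 75% with every replicate also reaching 75%; inconclusive = mean inhibition at least 75% but some replicate below; inactive = mean inhibition below 75%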;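 note: 0% = median of neutral control wells and 100% = pilot-screen positive control compound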
PAX8 reporter: inhibitors of PAX8 transcriptional activity in RMG-I cells; RMG-I TPO-luciferase reporter, SteadyGlo, 24 h; inhibition, % at 12.6 µM; 360,000 compounds, 1.2% hits;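 active = mean replicate inhibition at least 60% with every replicate also reaching 60%; inconclusive = only one of the two criteria is met; inactive = mean below 60% and not all replicates reaching 60%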;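 note: luciferase light reporting Pax8 driven TPO promoter activity; plate controls were median of neutral control wells for no effect and mitoxantrone controls for full effect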
An asterisk follows results filed as active.

What do the screens show for `C[C@@H]1CN([C@@H](C)CO)C(=O)c2cccc(NC(=O)CCCCCC(=O)Nc3ccccc3N)c2O[C@@H]1CN(C)C(=O)Nc1ccccc1`?
LGR2 inh: -5.7

What do the screens show for `CCN1CCN(Cc2ccc(NC(=O)c3ccc(C)c(NC(=O)c4ccno4)c3)cc2C(F)(F)F)CC1`?
MITF TRPM1 inh: -6.4; LGR2 inh: 4.1; EWS-Fli block: -4.7; EBV LMP1 NFkB: 47.5*; Shn3 inh set2: 17.9; PAX8 reporter: -15.7

What do the screens show for `CCN(CC)c1ccc(/C=C/c2ccc3ccc(OC)cc3[n+]2CC)cc1`?
MITF TRPM1 inh: 81.1*; LGR2 inh: 39.5; EWS-Fli block: 57.1*; EBV LMP1 NFkB: 35.4; Shn3 inh set2: 86.6*; PAX8 reporter: 82.9*

What do the screens show for `Oc1c(C(c2ccccc2Cl)N2CCCC2)ccc2cccnc12` (configuration not stated)?
MITF TRPM1 inh: 74.8*; LGR2 inh: -1.7; EWS-Fli block: 25.6; EBV LMP1 NFkB: 38.6; Shn3 inh set2: 86.6*; PAX8 reporter: 49.4

Results for Cc1cc(-n2c(SCC(=O)NCCC3=CCCCC3)nc3n[nH]c(C)c3c2=N)ccc1Cl ?
MITF TRPM1 inh: 55.5; LGR2 inh: 10.6; EBV LMP1 NFkB: 6.5; Shn3 inh set2: 65.1; PAX8 reporter: 87.6*

How did Cc1ccc(Sc2c(CO)c(-c3ccccc3)nn2C)cc1 do in these assays?
MITF TRPM1 inh: 5.2; LGR2 inh: 9.3; EWS-Fli block: 49.8; EBV LMP1 NFkB: 7.3; Shn3 inh set2: -2.0; PAX8 reporter: 66.0*

What do the screens show for `COc1ccc(Cn2c(SCc3ccc(C)cc3)nc3cc(OC)c(OC)cc3c2=N)cc1Cl`?
MITF TRPM1 inh: 105.2*; EBV LMP1 NFkB: 90.4*; Shn3 inh set2: 26.5; PAX8 reporter: 109.3*

What do the screens show for `COCc1cn(CC[C@@H]2CC[C@@H](NC(=O)CCN3CCCCC3)[C@H](CO)O2)nn1`?
LGR2 inh: 3.0; EWS-Fli block: 2.5; PAX8 reporter: 6.9

What do the screens show for `CCS(=O)(=O)c1c([N+](=O)[O-])ncn1C`?
MITF TRPM1 inh: 8.5; LGR2 inh: 5.2; EWS-Fli block: -3.2; EBV LMP1 NFkB: -4.1; Shn3 inh set2: -15.4; PAX8 reporter: -3.4

What do the screens show for `CCOC(=O)CSC1=C(C#N)C(c2ccc(C)o2)CC(=O)N1` (configuration not stated)?
MITF TRPM1 inh: 28.2; LGR2 inh: -1.5; EWS-Fli block: 48.3; EBV LMP1 NFkB: 0.0; Shn3 inh set2: 5.8; PAX8 reporter: 64.7*

Results for O=C(CCN1C(=O)/C(=C\c2ccccc2)SC1=S)N1CCCCC1 ?
MITF TRPM1 inh: -5.8; LGR2 inh: -0.6; EWS-Fli block: -9.6; EBV LMP1 NFkB: -7.7; Shn3 inh set2: -36.3; PAX8 reporter: -5.8

What do the screens show for `COc1cc(-c2cc(NC=O)c3ncc(-c4ccccc4)n3c2)cc(OC)c1OC`?
LGR2 inh: -14.4; EWS-Fli block: 12.2; Shn3 inh set2: -3.7; PAX8 reporter: 14.5

Results for C[C@H]1CCCCO[C@H](CN(C)C(=O)Nc2ccc(F)cc2)[C@@H](C)CN([C@@H](C)CO)C(=O)c2cc(NS(=O)(=O)c3ccc(F)cc3)ccc2O1 ?
LGR2 inh: 11.6; EWS-Fli block: 17.0; PAX8 reporter: 66.9*

What do the screens show for `CN1C(=O)c2cc(NC(=O)C3CCCCC3)ccc2OC[C@@H]2O[C@H](CC(=O)NC3CCCC3)CC[C@@H]21`?
LGR2 inh: 5.8; EWS-Fli block: -0.1; PAX8 reporter: 18.6

How did CN1CCN(C(=O)c2ccc(-c3cccs3)s2)CC1 do in these assays?
MITF TRPM1 inh: -94.3; EWS-Fli block: -83.5; EBV LMP1 NFkB: 1.0; Shn3 inh set2: -72.8; PAX8 reporter: -123.5

What do the screens show for `Cc1ccc(OCC(=O)N/N=C/c2ccc([N+](=O)[O-])o2)cc1`?
MITF TRPM1 inh: 63.6*; EBV LMP1 NFkB: -7.2; Shn3 inh set2: -5.7

What do the screens show for `COc1ccc2oc(C(=O)Nc3ccc(S(=O)(=O)N(C)C4CCN(C)CC4)cc3)c(C)c2c1`?
MITF TRPM1 inh: 85.4*; LGR2 inh: 8.1; EBV LMP1 NFkB: -47.5; Shn3 inh set2: 60.1; PAX8 reporter: 3.4

What do the screens show for `COc1ccccc1-c1cc(NC=O)c2ncc(-c3ccc(F)cc3)n2c1`?
LGR2 inh: -6.0; EWS-Fli block: 7.9; Shn3 inh set2: 14.6; PAX8 reporter: 19.5

How did O=C(/C=C/c1ccc(OCc2ccccc2)c(OCc2ccccc2)c1)c1cccnc1 do in these assays?
MITF TRPM1 inh: 23.9; LGR2 inh: -16.3; EBV LMP1 NFkB: -10.4; Shn3 inh set2: 88.8*; PAX8 reporter: 4.7

Results for Cc1cccn2c(=O)c3cc(S(=O)(=O)c4ccccc4)c(=N)n(Cc4ccco4)c3nc12 ?
MITF TRPM1 inh: 3.9; LGR2 inh: -3.6; EWS-Fli block: -6.0; EBV LMP1 NFkB: -15.0; Shn3 inh set2: 9.3; PAX8 reporter: 14.8

What do the screens show for `C[C@@H]1CCCCO[C@H](CN(C)C(=O)Nc2ccc(C(F)(F)F)cc2)[C@@H](C)CN([C@@H](C)CO)C(=O)c2cc(NS(=O)(=O)c3ccc(Cl)cc3)ccc2O1`?
LGR2 inh: 4.1; EWS-Fli block: -0.5; PAX8 reporter: 92.3*

What do the screens show for `COc1cc(-c2noc(C)c2/C=C/c2ccc(C(=O)O)cc2)cc(OC)c1OC`?
MITF TRPM1 inh: 3.5; LGR2 inh: -30.3; EWS-Fli block: 10.9; EBV LMP1 NFkB: 2.1; Shn3 inh set2: -23.8; PAX8 reporter: 0.6

How did COc1ccccc1-c1ccc2c(c1)O[C@@H](CN(C)Cc1ccc3c(c1)OCO3)[C@@H](C)CN([C@@H](C)CO)S2(=O)=O do in these assays?
LGR2 inh: 4.3; EWS-Fli block: 24.8; PAX8 reporter: 66.3*

How did CC(=O)N1CCc2c(sc(NC(=O)C3CC3)c2-c2nc3ccccc3s2)C1 do in these assays?
MITF TRPM1 inh: 4.5; LGR2 inh: 3.4; EWS-Fli block: 9.3; EBV LMP1 NFkB: -10.8; Shn3 inh set2: 3.5; PAX8 reporter: 14.0

What do the screens show for `Cc1noc(C)c1NC(=O)Nc1ccc2c(c1)C(=O)N([C@@H](C)CO)C[C@@H](C)[C@@H](CN(C)S(=O)(=O)c1cn(C)cn1)OCCCC[C@@H](C)O2`?
LGR2 inh: 2.8; EWS-Fli block: -7.4; PAX8 reporter: -3.1

What do the screens show for `CCC(COC)Oc1cc(NCc2ccccc2)c2ncn(C(C)C)c2c1` (configuration not stated)?
MITF TRPM1 inh: 6.2; LGR2 inh: 104.1*; EWS-Fli block: 4.0; EBV LMP1 NFkB: 9.4; Shn3 inh set2: 20.7; PAX8 reporter: 70.0*

How did Cc1cc(C)nc(Nc2cccc(Cl)c2)n1 do in these assays?
MITF TRPM1 inh: -42.2; LGR2 inh: -4.8; EWS-Fli block: -36.3; EBV LMP1 NFkB: -0.3; Shn3 inh set2: -7.2; PAX8 reporter: -2.4

How did O=C(NCCc1ccccc1)c1ccc2c(c1)OCCCO2 do in these assays?
MITF TRPM1 inh: 91.7*; LGR2 inh: 101.8*; EWS-Fli block: 89.0*; EBV LMP1 NFkB: 85.2*; Shn3 inh set2: inconclusive; PAX8 reporter: 109.7*
